About 37,000 (12%) of roughly 300,000 compounds were called active. Many of the other results were omitted from the sample, so actives are more common in it than they were. Unmarked numbers belong to inactive results. No stated cut-off is given here; in the data, active means max response mostly above about 13% (no sharp cut-off); inactive means mostly below about 14%.
assay: Cycloheximide Counterscreen for Small Molecule Inhibitors of Shiga Toxin; settings: cell reporter, cycloheximide protein synthesis inhibition counterscreen; hits give high values; further: read at 38.3 µM for the half of the compounds with a filed dose; 0% is about no effect

Row | Structure (SMILES) | max response
1 | Cn1c(SCC(=O)c2ccc(F)cc2)nnc1-c1ccccn1 | 6.35%
2 | COc1cccc(NC(=O)CN(C)CC(=O)Nc2ccc3c(c2)CCC3)c1 | 4.53%
3 | Cc1ccc(S(=O)(=O)N2CCN=C2SCc2c(F)cccc2Cl)cc1 | 0.957%
4 | Cc1nn(-c2ccccc2)c2c1c(C)c(CCC(=O)NCC1CCCO1)c(=O)n2C (stereo not drawn) | -2.56%
5 | CCOc1ccc(C(=O)Nc2ccc(S(=O)(=O)Nc3cc(C)on3)cc2)cc1 | -5.61%
6 | COc1ccc(NC(=O)C2COc3ccccc3O2)cc1 (stereo not drawn) | 41% (active)
7 | Cc1ccc(NC(=O)Cn2nc(C)c3ccccc3c2=O)c(C)c1 | -1.38%
8 | CCOC(=O)c1ccc2[nH]c3c(c2c1)CCCC3NC=O (stereo not drawn) | 13.2% (active)
9 | CN1C2CCC1/C(=C\c1ccccc1Cl)C(=O)/C2=C\c1ccccc1Cl | -1.18%
10 | CCn1nccc1C(=O)Nc1ccc(Cl)c(Cl)c1 | 35.7% (active)
11 | CCCCCCCCCCCCN=C(N)N | 13.5% (active)
12 | COc1ccc(OC)c(CNC(=O)c2cc(=O)[nH]c3ccc(S(=O)(=O)N4CCCC4)cc23)c1 | 11.5%
13 | COc1ccc(C2CC(c3ccccc3)=NN2C(=O)c2ccc(Cl)c([N+](=O)[O-])c2)cc1 (stereo not drawn) | 12.9%
14 | CCN(CC)c1ccc(C(=O)Nn2c(C)nc3ccccc3c2=O)cc1 | -2.07%
15 | Nc1nonc1-n1nnc(C(=O)N/N=C/C2CCCCC2)c1-c1ccccc1 | -3.53%
16 | COc1ccc(CC(=O)Nc2nc(-c3ccc(F)c(F)c3)cs2)cc1OC | -6.69%
17 | CC(CCc1ccc(O)cc1)NCc1ccc(Cl)cc1Cl (stereo not drawn) | 0.267%
18 | O=C(COC(=O)c1ccc(N2CCCC2=O)cc1)c1ccc(OC(F)F)cc1 | 2.45%
19 | Cc1ccc2[nH]cc(CCNC(=O)c3ccc([N+](=O)[O-])cc3)c2c1 | 0.0509%
20 | O=C(Nc1nonc1-c1ccc(Cl)cc1)c1ccco1 | 7.55%

Row | Structure (SMILES) | max response
21 | COc1ccc(CC(NC(C)=O)C(=O)NC2CCN(C(=O)c3ccc(Cl)cc3)CC2)cc1 (stereo not drawn) | -8.8%
22 | Cc1c(Cl)cccc1NC(=O)NCCCN1CCCC1=O | -0.801%
23 | O=C1N=C(N2CCOCC2)S/C1=C\C=C/c1ccccc1 | 44.4% (active)
24 | CN1CCN(c2ncc3c(n2)CC(c2ccccc2F)CC3=O)CC1 (stereo not drawn) | -2.88%
25 | CCOc1ccc(S(=O)(=O)NCCSc2ccccc2)cc1 | -2.61%
26 | CCOc1ccc(C(=O)Nc2cccc(-c3ccc4nncn4n3)c2)cc1 | -0.39%
27 | Cc1cc(C(=O)N/N=C/c2ccc(O)c([N+](=O)[O-])c2)c(C)n1-c1ccc(F)cc1 | 24.9% (active)
28 | O=C(CCC1CCCN(C(=O)Cc2ccc(F)cc2)C1)N1CCN(c2ccccn2)CC1 (stereo not drawn) | -1.12%
29 | COc1ccc(CCNC2=C(Cl)C(=O)N(Cc3ccccc3)C2=O)cc1OC | 5.5%
30 | Cc1cc(C)c[n+](-c2nc3ccccc3nc2[N-]S(=O)(=O)c2cccs2)c1 | -0.756%
31 | COc1ccc(Cl)cc1-n1c(=S)sc2c(=O)n(-c3ccc(F)cc3)c(SCC(=O)O)nc21 | 0.929%
32 | CCN1CCN(C(=O)c2cc3cc4ccc(OC)cc4nc3s2)CC1 | 15.1% (active)
33 | Cc1cccc(N(Cc2ccccc2)C(=O)c2ccccc2F)c1 | 13.7%
34 | Cc1cc(C)n2nc(SCC(=O)NC(=O)NCc3ccco3)nc2n1 | 3.86%
35 | Cc1cccc(-c2nc(Nc3ccc(O)cc3)c3ccccc3n2)c1 | -0.236%
36 | CC(=O)Nc1ccc(NC(=O)C2CCCN2S(=O)(=O)c2cccc(C(F)(F)F)c2)cc1 (stereo not drawn) | 0.889%
37 | CC(=O)N(CCCN(C)C)c1nc2ccc(C)cc2s1 | 7.76%
38 | COc1ccc(C(=O)COC(=O)Cn2cnc3c2c(=O)n(C)c(=O)n3C)c(OC)c1 | -1.6%
39 | c1ccc(C(c2ccccc2)N2CCN(Cc3nnnn3C3CCCCC3)CC2)cc1 | -1.95%
40 | Cc1cc(OCc2cc(C(=O)NCc3cc(C(C)C)no3)no2)cc(C)c1Cl | 72.4% (active)

Row | Structure (SMILES) | max response
41 | C=CCNC(=O)c1ccccc1NC(=O)c1ccc(Cl)c(S(=O)(=O)Nc2cccc(C)c2C)c1 | 1.27%
42 | Cc1nn(Cc2ccc(C(=O)N3N=C(C(F)F)CC3(O)C(F)F)cc2)c(C)c1[N+](=O)[O-] (stereo not drawn) | -2.42%
43 | CCOC(=O)C1(CC2CCCCO2)CCN(Cc2nc(-c3cccs3)oc2C)CC1 (stereo not drawn) | -1.4%
44 | COCc1cc(C)nc2sc(C(=O)NC3CCCCC3)c(N)c12 | 11.4%
45 | C=CCN(C(=O)Nc1ccc2c(c1)nc(C)n2C)c1ccccc1 | 32.3% (active)
46 | O=C(CN(C(=O)CCC(=O)Nc1nccs1)c1ccc(F)cc1)NCc1ccc2c(c1)OCO2 | -6.07%
47 | COc1cccc(CNC(=O)c2cccnc2Sc2ccc(Cl)cc2)c1 | 0.861%
48 | Cc1ccc(Cn2c(=N)c(S(=O)(=O)c3ccc(C)cc3)cc3c(=O)n4ccccc4nc32)cc1 | -2.4%
49 | CC(CCc1ccccc1)NC(=O)c1ccc(Br)o1 (stereo not drawn) | 5.6%
50 | CCn1cc(/C=C2/SC(=S)NC2=O)c(C)n1 | 2.94%
51 | CCc1c(C)nc2cc(-c3cccs3)[nH]n2c1=O | 29.6% (active)
52 | COCCNC(=O)c1ccc(N2CCC3(CC2)OCCO3)c([N+](=O)[O-])c1 | -2.09%
53 | Cc1sc2ncn(CC(=O)NCCCC(=O)N(C)Cc3ccccc3)c(=O)c2c1C | 0.104%
54 | Cc1ccc(N=Cc2c(O)n(-c3nccs3)c(=O)c3ccccc23)c(C)c1 | 0.787%
55 | Cc1cccc(-n2c(SCC(=O)Nc3cccc(S(=O)(=O)NC4=NCCCCC4)c3)nc3ccccc3c2=O)c1C | -4.44%
56 | O=C(COc1ccc2oc3c(c2c1)CCCC3)Nc1ccccn1 | 28.6% (active)
57 | O=C(Nc1nc2ccc([N+](=O)[O-])cc2s1)c1ccncc1 | 23.5% (active)
58 | Nc1nonc1-n1nnc(C(=O)N/N=C/c2cc(Br)ccc2O)c1CSC1=NCCS1 | -2.34%

— PubChem BioAssay AID2314 (National Center for Advancing Translational Sciences (NCATS), 2010)
